Source: PubChem BioAssay
Only a selection was taken, and hits are over-represented in it overall.
Pf Dd2 growth: Plasmodium falciparum Dd2 growth inhibition; P. falciparum Dd2 growth, SYBR Green, 72 h; Potency, µM (series often up to 28.9 µM), most hits filed as inhibitors; 120,000 tested, 4.3% active; active means well fitted inhibition curve with a large enough effect; further: nearly all actives have a fitted effect of over 65% in size
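Infected erythrocytes (Dd2, 0.3% parasitemia, 2.5% hematocrit final) are added to compound in RPMI-1640/Albumax II medium, grown 72 h at 37C in low oxygen, then lysed with saponin/Triton-X containing SYBR Green and read by fluorescence.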
Numbers stand for hits; – = inactive; [ ] = another dose, or the depositor's remark.

SMILES	Pf Dd2 growth
O=C(NCc1cccs1)c1ccc2c(c1)n(Cc1cccc(F)c1)c(=O)c1ccnn12	5.62µM
CN(C)c1cc(=O)c2ccnc(Nc3cccnc3)c2o1	–
CCn1cc(S(=O)(=O)N2CC(Oc3ccc(-c4nc(C)no4)cc3)C2)cn1	–[5.79 µM]
COc1ccccc1CC(=O)N[C@@H]1CN(C)C[C@H]1CN(C)C	–
Cc1ccc(-n2c(=O)c3cccnc3n2CC(=O)Nc2cc(Cl)ccc2C)cc1	–
COc1ccc(-c2cc(N3CCCC(NC(=O)c4cccc(C(F)(F)F)c4)C3)n[nH]2)cc1 (stereo not drawn)	1.3µM
CC1=C[C@@H](CNC(=O)C(C)(C)C)[C@H](C(C)C)C[C@H]1Cc1nnc(-c2ccccc2F)o1	–
CC(=O)N1CCc2c(sc3c2c(=O)n(-c2ccccc2)c(=O)n3CC(=O)c2ccccc2)C1	–
OCC1(CCOc2ccccc2)CCNCC1	–
CCCN(CC1CC1)C(=O)C1CCC(=O)N(CCc2ccc(Cl)cc2)C1 (stereo not drawn)	–
Cc1cnc(C)c(N2CCN(CC3(O)CCNC3)CC2)n1 (stereo not drawn)	–
CCCN(C(=O)c1cc2c(=O)oc3ccccc3c2s1)c1cccc(Cl)c1	–
COCc1cc(N2CCN(Cc3ccccc3C#N)CC2)ncn1	–
Cc1n[nH]c(C)c1S(=O)(=O)N(CC(=O)Nc1ccc(C(F)(F)F)cc1)c1ccc(C(C)C)cc1	–
CCOC(=O)N1CCN(C(=O)Cn2ncc3c4ccccc4n(Cc4ccc(F)cc4)c3c2=O)CC1	10µM
COCC(=O)NCc1cc2n(n1)CCCN(Cc1cc3ccccc3s1)C2	–
CCc1nc(-c2c3n(c(=O)n(CC(=O)NCc4ccccc4)c2=O)CCCC3)no1	–
O=S(=O)(c1cccnc1)N1CC(c2noc(C3CCCN3CC3CC3)n2)C1 (stereo not drawn)	6.31µM
CC(C)c1ccc(N2C(=S)N[C@H]3[C@@H](O)[C@H](O)C[C@@H](C(=O)N(C)Cc4ccccc4)[C@H]32)cc1	12.6µM
CC[C@@H](NC(C)=O)c1nc(-c2cccnn2)no1	–
CN(C)c1ncc2c(n1)C(C)(C(=O)Nc1cccc(F)c1)CCC2 (stereo not drawn)	–
CN1CCN(c2nc3c(S(=O)(=O)c4ccccc4)nnn3c3ccsc23)CC1	–
CC(=O)NCC(=O)N1Cc2ccccc2CC2(CCN(CC3CCOCC3)CC2)C1	–
Cn1cnc(S(=O)(=O)N2CCC(C(=O)N3CCCCCCNC(=O)CC3)CC2)c1	–
CCOc1ccccc1NC(=O)CSc1nc2cc(OC)c(OC)cc2c2nc(-c3ccccc3)nn12	–
SMILES	Pf Dd2 growth
FC(F)(F)c1ccc(N2C3CCC2CN(Cc2ccc(-c4ccsc4)cc2)C3)cc1	–
O=C(CCc1ccsc1)NC1CCCc2nc(-c3ccccc3)ncc21 (stereo not drawn)	–
O=C(c1cccnc1)N1CCN2C(=O)N(C3CCOCC3)C[C@H]2C1	–
O=C1CCCN1Cc1nc(-c2ccc(F)cc2)no1	–
COc1cc(Cl)c(C)cc1NC(=O)c1ccc2c(Cl)c3c(nc2c1)CCC3	–
CC[C@@H]1[C@@H](NC(=O)C2(c3ccc(S(C)(=O)=O)cc3)CCC2)[C@@H]2CCO[C@H]12	8.9µM
COc1cccc(-c2nc3c([nH]2)CN(C(=O)CCn2cnnn2)CC3)c1	–
CCc1cccc(NS(=O)(=O)c2ccc3c(c2)CC(C)N3C(=O)C2CC2)c1 (stereo not drawn)	–
CCc1ccc(C(=O)N2CCCC(c3noc(-c4cc5c(=O)[nH]c(C)cn5n4)n3)C2)cc1 (stereo not drawn)	0.89µM
CCOc1ccc(NC(=O)c2nnn3cc(C)[nH]c(=O)c23)cc1	0.631µM
Oc1cccc(-c2cc(C[C@@H]3CC[C@H](O)[C@@H](CNC4CCC4)O3)no2)c1	–
Cc1nn(-c2ccc(F)cc2)c(Oc2cccc(F)c2)c1CCC(=O)N1CCSCC1	7.9µM
CC(=O)N1CCc2c(sc3c2c(=O)n(Cc2ccccc2)c(=O)n3Cc2ccc(Cl)cc2)C1	–
CCOc1ccc(CN2CCc3nc(Nc4ccc(OC)cc4OC)ncc3C2)cc1	–
COc1ccc(CNC(=O)N[C@@H]2CN(c3ncccn3)C[C@H]2CN(C)C)cc1	–
CNC(=O)c1noc(CN2CCCC(CCc3ccccc3C(F)(F)F)C2)n1 (stereo not drawn)	–
CC1CCC2(CC1)NC(=O)N(CC(=O)Nc1cccc(Cl)c1)C2=O (stereo not drawn)	–
Cc1cccc(Cn2nnc3c(=O)[nH]c(C4CCN(C(=O)c5ccccc5F)CC4)nc32)c1	–
COc1ccccc1C(=O)N1CCC(N2CCOCC2=O)CC1	–
Cc1ccc(CNC(=O)CCCN2C(=O)CCn3nc(-c4cccn4C)cc32)cc1	5µM
Cc1ccc(C)c(C(=O)NC2CCCN(c3cc(-c4ccccc4)[nH]n3)C2)c1 (stereo not drawn)	–
CNC(=O)[C@@H]1C[C@H](Oc2cccnc2)CN1C(=O)c1ccc(OC)cc1OC	–
CC1=C[C@@H](CNC(=O)c2cnccn2)[C@H](C(C)C)C[C@H]1Cc1nc2ccc(C)cc2[nH]1	–
O=C1Nc2ccccc2C12CN(Cc1ccc3ccccc3c1)C2	–
NC(=O)CN1CCC2(CC1)CCN(C(=O)Cc1cnc[nH]1)CC2CO (stereo not drawn)	–
SMILES	Pf Dd2 growth
CCN(CC)CCCNC(=O)c1nn(-c2ccc(OC)cc2)c(=O)c2c1c1ccccc1n2C	–
Cc1oc(-c2ccccc2F)nc1CSCC(=O)N1CCN(c2ccccc2)CC1	–
CN1CCC(OC2CCN(S(=O)(=O)c3ccccc3F)CC2)CC1	–
C=CCc1ccccc1OCCN(C)Cc1ccc(S(C)(=O)=O)cc1	–
COCCOc1cc(C)c2c(c1C)C[C@H]([C@H](C)C(=O)Nc1ccccn1)CC2	13µM
COc1ccc(CNC(=O)c2cc3c(-c4ccc(Cl)cc4)nn(C)c3s2)cc1	–
CCc1noc(C)c1C(=O)N1CCC(CCC(=O)NCc2cccc(C(F)(F)F)c2)CC1	–
COCCN1C(=O)c2cccn2CC1CNC(=O)C1=C(C)C(=O)OC12CCCCC2 (stereo not drawn)	–
CCc1nc2c(c(-c3ccc(Cl)cc3)n1)CN(C(=O)c1ccc(F)cc1)CC2	–
Cc1cc(CNC(=O)c2cccc(F)c2F)c2[nH]c(C)c(C)c2c1	10µM
COCCNC(=O)C[C@@H]1C[C@H]2O[C@H](CNC(C)C)[C@@H](O)[C@H]2O1	–
CN(CC(=O)N1CCc2nc3cc(-c4ccccc4)[nH]n3c(=O)c2C1)S(=O)(=O)c1cnc[nH]1	–[5.79 µM]
CCNc1nccc(N2CCC(CC(=O)NCC(C)C)CC2)n1	–
CCOc1ccccc1CNC(=O)c1nnn2cc(C)[nH]c(=O)c12	8.91µM
CC(=O)Nc1ccc(CN2CC3(C2)C(=O)Nc2ccccc23)cc1	–
COc1cccc2c1OCC(CNC(=O)c1ccccc1N1CCCC1)C2 (stereo not drawn)	–
